Screening results from PubChem.
HCV inh: HCV inhibition; Huh7.5.1 HCVcc-Cre infection, luciferase reporter, 44 h; Potency, µM (highest dose often 41.8 µM), inactives show at the top dose activity change, negative = inhibition, hits mostly inhibitors; actives 3.4% (n = 340,000); also: potency is read from the fitted curve at half-maximal effect; % is scaled to controls: 0 for no effect and ±100 for the full control effect
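Infectious HCV cell culture screen: compound-treated cells (1,000/well, pre-plated 4 h) are infected with HCVcc-Cre at roughly 0.5 moi and grown 44 h. Infection is quantified by luciferase signal after 15 min substrate incubation at room temperature.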
CHX counter: counter-screen hit for Shiga toxin inhibitors, cycloheximide | cell reporter, cycloheximide protein synthesis inhibition counterscreen | max response, % | actives 12% (n = 300,000) | AID 2314; in the data active = max response mostly above about 13%, no sharp cut-off; inactive = mostly below about 14%; also: read at 38.3 µM for the half of the compounds with a filed dose; 0% is about no effect
Pf growth 96h: inhibits malaria parasite growth, 96 h; P. falciparum luciferase reporter growth, 96 h; Potency, µM (series often up to 28.7 µM), for inactives: at the top dose activity change, negative = inhibition, actives largely listed as inhibitors; actives 6.9% (n = 320,000); also: potency is read from the fitted curve at half-maximal effect; % is scaled to controls: 0 for no effect and ±100 for the full control effect
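Erythrocytes infected with luciferase-expressing P. falciparum were dispensed at 2% hematocrit and 0.05% parasitemia (final), then incubated with compounds 96 hours at 37 C in 5% CO2. Luminescence after detection reagent addition reported growth.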
Shiga inhibitor: Shiga toxin inhibition. Vero cells, Shiga toxin protein synthesis inhibition reporter. inhibition, % at 38.7 µM. actives 9.2% (n = 290,000). AID 2315; in the data active = inhibition mostly above about 28%, no sharp cut-off; inactive = mostly below about 43%; also: 0% is about no effect
AMA1 RON2 block: inhibitors of Plasmodium falciparum AMA1-RON2 interaction; AlphaScreen AMA1-biotinylated RON2 peptide binding; Potency, µM (doses to about 58.2 µM), for inactives: at the highest dose activity change, negative = inhibition, actives largely listed as inhibitors; actives 0.2% (n = 360,000); AID 720542;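 also: potency is read from the fitted curve at half-maximal effect; 0% = vehicle wells and -100% = peptide control; nearly all actives have a fitted effect of over 45% in size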
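AMA1 (3D7) with his tag at 25 nM final met compounds first, then biotinylated RON2 peptide at 25 nM; detection used donor plus acceptor beads, 10 µg/mL apiece, read by AlphaScreen after 30 min at room temperature.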
Pf growth 48h: P. falciparum growth inhibition at 48 hours (one generation). AID 504832. P. falciparum luciferase growth in erythrocytes, 48 h. Potency, µM (series often up to 28.7 µM), without a hit: at the highest dose activity change, negative = inhibition, actives largely listed as inhibitors. actives 5.9% (n = 310,000); also: potency is read from the fitted curve at half-maximal effect; % is scaled to controls: 0 for no effect and ±100 for the full control effect
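Cell-based growth assay: transgenic P. falciparum expressing firefly luciferase, cultured in red cells within RPMI 1640 containing 0.5% w/v Albumax, 24 mM bicarbonate and gentamycin. A drop in luciferase activity indicates inhibition.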
* marks the source's active call; other numbers are inactive results; i = inactive; ? = inconclusive; · = not tested or not shown; + = active, no number. Only some compounds are listed: those with a hit (about 21% of all), similar ones and a draw of the others. Unless noted, calls follow the shape of the dose curve; as a rule, active = well fitted curve in the direction sought with a large enough effect; inconclusive = small, poorly fitted or top-dose-only effect, or another doubt; inactive = no such curve, though single readings can be large; an effect the other way counts as inactive or inconclusive.

SMILES	HCV inh	CHX counter	Pf growth 96h	Shiga inhibitor	AMA1 RON2 block	Pf growth 48h
O=C(O)c1cc(NC(=O)c2ccc3c(c2)C(=O)N(Cc2cccnc2)C3=O)cc(C(=O)O)c1	13%	1	53%	-11	-5%	-9%
C/C(=N\NC(=O)c1cc2c(s1)CCC(C)C2)c1ccncc1 (centres undefined)	25µM*	7	9.3µM*	17	5%	-24%
CCC(c1nc2ccccc2[nH]1)N(CCCn1ccnc1)C(=O)c1ccc(C(F)(F)F)cc1 (centres undefined)	·	·	·	·	12%	·
CC(=O)OC1CC2(C)/C(=N\O)CCC2C2CCc3cc(O)ccc3C12 (centres undefined)	-24%	-4	-4%	-15	-7%	3%
CCOC(=O)CCCCC(=O)c1[nH]c(=O)[nH]c1CSc1nc(-c2ccccc2)c(C#N)c(=O)[nH]1	-2%	-4	6%	-10	?	-3%
Cc1ccc(NS(=O)(=O)c2c(C)noc2C)cc1	-1%	-2	-26%	-3	-8%	1%
Cc1cccc(NC(=S)N(Cc2cccs2)Cc2cc3cc(C)cc(C)c3[nH]c2=O)c1	?	4	?	8	0%	-16%
COc1ccc(C(=O)NC2CCSc3ccccc32)cc1 (centres undefined)	-8%	19*	28%	35*	-1%	-3%
CCCCc1cc(=O)oc2cc(C)cc(OC(C)C(=O)NCc3cccnc3)c12 (centres undefined)	?	10	17µM*	-5	-6%	?
O=C(CC1Nc2ccccc2NC1=O)NCCc1ccccc1 (centres undefined)	0%	-1	?	-2	14%	?
CCCCCC(=O)Nc1ccc(C2C(=O)c3ccccc3C2=O)cc1	2.5µM*	-1	?	-3	12%	13µM*
CC(=O)c1ccc(NC(=S)NC(=O)/C=C/c2ccco2)cc1	0%	27*	-25%	·	10%	63%
CC(=O)NC(=C(Cl)Cl)S(=O)(=O)c1ccccc1	?	36*	?	66*	-12%	?
O=c1nc(N/N=C/c2c[nH]c3ccccc23)cn[nH]1	3%	40*	0.41µM*	45*	73%	193%
CCOC(=O)c1sc2nc(SCC#N)n(CCCN3CCCC3=O)c(=O)c2c1C	?	7	?	-9	0%	10µM*
COc1ccc(NC(=O)CN(C)CC(=O)N(C)C2(C#N)CCC(C)CC2)cc1 (centres undefined)	-9%	·	5%	·	16%	2%
COc1ccc(C(CNC(=O)c2ccc(S(=O)(=O)N3CCOCC3)cc2)N2CCCCC2)cc1 (centres undefined)	5%	1	28%	-22	1%	?
Cc1ccc2nc(NC(=O)COC(=O)c3cccnc3)sc2c1	0%	·	·	·	-4%	·
Cc1ccc(S(=O)(=O)N2CCN(C(=O)COC(=O)CSc3ccc(C)c(C)c3)CC2)c(C)c1	7%	·	21%	·	-5%	?
CCOc1cc(C)c(Cl)cc1S(=O)(=O)N1CCCC1	-20%	-1	0.93µM*	-5	-2%	-16%
COc1cccc(C(=O)N2CCN(Cc3ccc(OC)cc3OC)CC2)c1	-5%	3	-11%	·	?	-10%
CCn1c(SCc2nnc(-c3ccccc3)o2)nc2c1c(=O)n(C)c(=O)n2C	5%	-1	6.6µM*	26	·	9%
CC(C)CCNC(=O)CN1C(=O)CN=C(c2ccccc2)c2ccccc21	-7%	-4	?	-3	-3%	?
O=C(Nc1ccc2ccccc2c1)c1cccc(F)c1	-20%	52*	i	90*	13%	184%
CCC(=O)NC(=S)Nc1ccccc1F	-20%	6	?	27	-9%	-19%
SMILES	HCV inh	CHX counter	Pf growth 96h	Shiga inhibitor	AMA1 RON2 block	Pf growth 48h
Cc1ccc(-c2ccc(C(=O)Nc3cccc(F)c3)o2)c2ccccc12	?	19	?	17	-21%	?
O=C(c1ccc(F)cc1)C1CCN(C(=O)c2ccc(F)cc2)CC1	2%	1	?	-1	-5%	38%
CCCc1cc(=O)[nH]c(SCC(=O)NC2(C#N)CCCCC2)n1	4%	·	-20%	·	4%	-23%
CCSc1nnc2c3cc(CC)ccc3n(C)c2n1	4%	+	?	54	0%	0%
Cc1c(S(=O)(=O)Nc2ccc(Oc3ccccc3)cc2)c(=O)n(C)c(=O)n1C	-13%	-1	-7%	-11	1%	3%
COc1ccc(S(=O)(=O)N2CCCCC2c2cc(C(=O)N3CCOCC3)no2)cc1 (centres undefined)	·	·	·	·	-10%	·
